Experimental findings from PubChem BioAssay (EPA / NIEHS) are described below.

In general, AC50 refers to the concentration at which the activity in the assay is half-maximal.

The structures appear in SMILES notation. “And” between values parts separate entries of the source, which are not always exact repeats. Equal entries are not always repeated. The source made the active and inactive calls. Rule for the calls: active = hit-call score of the fitted dose curve at least 0.9, where 1 is the maximum; inactive = score below 0.9.

Test [1] is described as follows: BSK_CASM3C_SRB: Viability Assessment in the BioMAP Diversity Plus: CASM3C Assay (AID 2283050).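 Note: cells exposed to compound for 24 h.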 The note with it: primary human coronary artery smooth muscle cells.
Read-out in test [2]: Thrombomodulin, THBD (gene 7056)
As to the kind of experiment: BSK_CASM3C_Thrombomodulin: BioMAP Diversity Plus: CASM3C Assay for Thrombomodulin Biomarker Activity (AID 2283051).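 Note: thrombomodulin protein level measured by ELISA 24 h after dosing.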 The settings on record: primary human coronary artery smooth muscle cells; actives raise or lower the signal.

Read-out in test [3]: Tissue Factor, F3 (gene 2152)
Put plainly: BSK_CASM3C_TissueFactor: BioMAP Diversity Plus: CASM3C Assay for Tissue Factor Biomarker Activity (AID 2283052).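 Note: cell surface tissue factor protein level read by ELISA.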 The note with it: primary human coronary artery smooth muscle cells; actives raise or lower the signal.

Read-out in test [4]: Interferon-gamma inducible Protein 10 (IP10), CXCL10 (gene 3627)
Put plainly: BSK_hDFCGF_IP10: BioMAP Diversity Plus: hDFCGF Assay for Interferon-gamma inducible Protein 10 (IP10) Biomarker Activity (AID 2283053). The settings on record: primary human foreskin fibroblasts; actives raise or lower the signal. Summed up: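 Primary human foreskin fibroblasts exposed to chemicals for 24 h. IP-10 measured by ELISA; changes fitted bidirectionally against DMSO baseline.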

Read-out in test [5]: Urokinase-type plasminogen activator receptor (uPAR), PLAUR (gene 5329)
As to the kind of experiment: BSK_CASM3C_uPAR: BioMAP Diversity Plus: CASM3C Assay for Urokinase-type plasminogen activator receptor (uPAR) Biomarker Activity (AID 2283054).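 Note: cell-surface uPAR protein level quantified by ELISA.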 The settings on record: primary human coronary artery smooth muscle cells; actives raise or lower the signal.

Read-out in test [6]: Vascular cell adhesion molecule 1 (VCAM1), VCAM1 (gene 7412)
Put plainly: BSK_CASM3C_VCAM1: BioMAP Diversity Plus: CASM3C Assay for Vascular cell adhesion molecule 1 (VCAM1) Biomarker Activity (AID 2283055).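 Note: VCAM-1 protein level quantified by ELISA on the cells.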 The note with it: primary human coronary artery smooth muscle cells; actives raise or lower the signal.

Read-out in test [7]: Collagen III, COL3A1 (gene 1281)
Put plainly: BSK_hDFCGF_CollagenIII: BioMAP Diversity Plus: hDFCGF Assay for Collagen III Biomarker Activity (AID 2283056). The settings on record: primary human foreskin fibroblasts; actives raise or lower the signal. A digest of the protocol: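 ELISA readout of Collagen III in human dermal (foreskin) fibroblasts, taken 24 h post-treatment. Gain or loss relative to DMSO vehicle fitted in both directions.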

Read-out in test [8]: Epidermal growth factor receptor (EGFR), EGFR (gene 1956)
As to the kind of experiment: BSK_hDFCGF_EGFR: BioMAP Diversity Plus: hDFCGF Assay for Epidermal growth factor receptor (EGFR) Biomarker Activity (AID 2283057). The note with it: primary human foreskin fibroblasts; actives raise or lower the signal. Summed up: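 Primary human foreskin fibroblasts (hDFCGF system), sampled 24 h after dosing; EGFR quantified by ELISA. Bidirectional fit relative to DMSO baseline; SRB total-protein staining in parallel cultures for cytotoxicity.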

Read-out in test [9]: Interleukin-8 (IL8), CXCL8 (gene 3576)
Put plainly: BSK_hDFCGF_IL8: BioMAP Diversity Plus: hDFCGF Assay for Interleukin-8 (IL8) Biomarker Activity (AID 2283058). The note with it: primary human foreskin fibroblasts; actives raise or lower the signal. Summed up:
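IL-8 levels read by ELISA at 24 hours after dosing human skin fibroblast cultures. Parallel SRB staining assessed overt cytotoxicity, and gain or loss of signal was fitted against DMSO control.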

The nature of test [10]: BSK_hDFCGF_Proliferation: Cell Proliferation Assessment in the BioMAP Diversity Plus: hDFCGF Assay (AID 2283059).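 Note: curves fitted for both rise and fall of signal versus DMSO baseline.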 The note with it: primary human foreskin fibroblasts. Summed up:
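This proliferation readout used SRB total-protein staining of human foreskin fibroblasts […], normalized to DMSO with bidirectional curve fitting.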

Read-out in test [11]: Macrophage colony-stimulating factor (MCSF), CSF1 (gene 1435)
Put plainly: BSK_hDFCGF_MCSF: BioMAP Diversity Plus: hDFCGF Assay for Macrophage colony-stimulating factor (MCSF) Biomarker Activity (AID 2283060). The note with it: primary human foreskin fibroblasts; actives raise or lower the signal. A digest of the protocol:
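M-CSF levels read by ELISA at 24 h post-dosing in human skin fibroblasts. Parallel cultures stained with SRB assessed cytotoxicity at the same time point; response fitted in both directions against the DMSO baseline.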

The nature of test [12]: BSK_hDFCGF_SRB: Viability Assessment in the BioMAP Diversity Plus: hDFCGF Assay (AID 2283061).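 Note: cells exposed to compound for 24 h before the read.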 The settings on record: primary human foreskin fibroblasts. Summed up:
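Viability was read as total protein: after 10% TCA fixation, wells were stained with 0.1% sulforhodamine B and read at 560 nm. Primary human foreskin fibroblasts were dosed for 24 h, with bidirectional fitting versus DMSO.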

Read-out in test [13]: TIMP metallopeptidase inhibitor 1 (TIMP1), TIMP1 (gene 7076)
Put plainly: BSK_hDFCGF_TIMP1: BioMAP Diversity Plus: hDFCGF Assay for TIMP metallopeptidase inhibitor 1 (TIMP1) Biomarker Activity (AID 2283062). The note with it: primary human foreskin fibroblasts; actives raise or lower the signal. Summed up: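 TIMP-1 measured by ELISA 24 h after chemical dosing of primary human skin fibroblasts, with gain or loss fitted relative to DMSO. Parallel SRB staining (560 nm) monitored overt cytotoxicity.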

Read-out in test [14]: Monokine induced gamma interferon (MIG), CXCL9 (gene 4283)
As to the kind of experiment: BSK_hDFCGF_MIG: BioMAP Diversity Plus: hDFCGF Assay for Monokine induced gamma interferon (MIG) Biomarker Activity (AID 2283063). The settings on record: primary human foreskin fibroblasts; actives raise or lower the signal. A digest of the protocol: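 Human primary foreskin fibroblasts in the hDFCGF system, exposed to test chemical for 24 h; MIG measured by ELISA. Bidirectional curve fitting against DMSO negative control as activity baseline.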

Read-out in test [15]: Matrix Metallopeptidase 1 (MMP1), MMP1 (gene 4312)
Put plainly: BSK_hDFCGF_MMP1: BioMAP Diversity Plus: hDFCGF Assay for Matrix Metallopeptidase 1 (MMP1) Biomarker Activity (AID 2283064). The note with it: primary human foreskin fibroblasts; actives raise or lower the signal. Summed up:
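Primary human foreskin fibroblasts in the hDFCGF system were dosed with test chemical, and MMP1 was measured by ELISA 24 h later. Values come from bidirectional curve fitting against the DMSO baseline.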

Read-out in test [16]: Plasminogen activator inhibitor-1 (PAI1), SERPINE1 (gene 5054)
Put plainly: BSK_hDFCGF_PAI1: BioMAP Diversity Plus: hDFCGF Assay for Plasminogen activator inhibitor-1 (PAI1) Biomarker Activity (AID 2283066). The note with it: primary human foreskin fibroblasts; actives raise or lower the signal. Summed up: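 Human foreskin fibroblast primary cells, 24 h chemical exposure; PAI-1 measured by ELISA. Bidirectional fitting relative to DMSO; parallel cultures stained with SRB for total protein to flag overt cytotoxicity.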

Read-out in test [17]: Interferon-gamma inducible Protein 10 (IP10), CXCL10 (gene 3627)
As to the kind of experiment: BSK_KF3CT_IP10: BioMAP Diversity Plus: KF3CT Assay for Interferon-gamma inducible Protein 10 (IP10) Biomarker Activity (AID 2283068). The note with it: primary human keratinocytes with fibroblasts; actives raise or lower the signal. A digest of the protocol:
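Signal is secreted/surface IP-10 by ELISA in a human primary skin co-culture of keratinocytes and foreskin fibroblasts, taken 24 h post-dosing; DMSO served as negative control.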

Test [18] in a line: BSK_KF3CT_SRB: Viability Assessment in the BioMAP Diversity Plus: KF3CT Assay (AID 2283069).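 Note: total protein by sulforhodamine B staining as a cytotoxicity measure; read 24 h after compound addition; fitted for both signal gain and loss against DMSO baseline.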 The settings on record: primary human keratinocytes with fibroblasts. A digest of the protocol: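 Human primary keratinocyte plus foreskin fibroblast co-culture exposed to chemicals for 24 h. Total protein measured by 0.1% sulforhodamine B staining after 10% TCA fixation, read at 560 nm; bidirectional fitting versus DMSO baseline.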

Read-out in test [19]: Intercellular Adhesion Molecule 1 (ICAM1), ICAM1 (gene 3383)
As to the kind of experiment: BSK_KF3CT_ICAM1: BioMAP Diversity Plus: KF3CT Assay for Intercellular Adhesion Molecule 1 (ICAM1) Biomarker Activity (AID 2283067). The note with it: primary human keratinocytes with fibroblasts; actives raise or lower the signal. Summed up:
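Cell-surface ICAM-1 was measured by ELISA 24 h after dosing primary human skin keratinocytes co-cultured with fibroblasts. Parallel SRB staining tracked overt cytotoxicity. Gain or loss of signal was fitted relative to DMSO.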

Consider `OCCN1CCOCC1`, for which the result in [1], in [2], in [4], in [5], in [6] and in test [7] was inactive. The result in test [8], in test [9], in test [10], in test [11], in test [12] and in test [13] was inactive. Moreover, the result in [14], in test [15], in [16], in test [17] and in test [18] was inactive. Besides, the AC50 in test [3] was 2.22 µM (active).

As for `CCCCCCCCCC(=O)OCC`, the AC50 is 33 µM (active) in test [1]; 30.4 µM (active) in [3]; 31.1 µM (active) in test [5]; 31.1 µM (active) in test [6]; 31.5 µM (active) in test [7]; 13.7 µM (active) in test [10]. Besides, the AC50 in test [11] is 30.2 µM (active); in test [16], 31.4 µM (active). Further, the result in test [2], in [4], in test [8], in test [9], in test [12] and in test [13] was inactive. Also, the outcome in test [14], in [15], in test [19], in test [17] and in test [18] was inactive.

As for `CCCO[Si](OCCC)(OCCC)OCCC`, the outcome in [1], in test [2], in test [3], in test [4], in [5] and in test [6] was inactive. Also, the outcome in test [7], in test [8], in test [9], in test [11], in [12] and in test [13] was inactive. Further, the outcome in [14], in [15], in test [16], in test [17] and in test [18] was inactive. In test [10], the concentration at half-maximal activity (AC50) was 31.1 µM (active) and 25.8 µM (active).

Take `C=C1CC/C=C(\C)CC[C@@H]2[C@@H]1CC2(C)C`: the AC50 is 33.2 µM (active) in test [1]; 30.1 µM (active) in test [4]; 29 µM (active) in [6]; 13.5 µM (active) in [7]; 33.9 µM (active) in test [9]; 6.82 µM (active) in [10]. Also, the AC50 in test [11] is 24.5 µM (active); in test [12], 27.7 µM (active); in test [13], 27.5 µM (active); in test [14], 33.9 µM (active); in test [15], 29.7 µM (active); in test [16], 31.2 µM (active). Also, the AC50 in [17] was 25.2 µM (active); in test [18] it was 28.1 µM (active). For the same molecule, the outcome in test [2], in [3], in test [5] and in test [8] was inactive.

As for `C=CC(=O)OCC(CO)(COC(=O)C=C)COC(=O)C=C`, the AC50 was 1.61 µM (active) in test [1]; 4.58 µM (active) in test [2]; 1.25 µM (active) in test [3]; 0.016 µM (active) in [4]; 0.501 µM (active) in [5]; 0.206 µM (active) in test [6]. The AC50 in test [7] is 0.016 µM (active); in test [9] it was 3.97 µM (active); in [10], 0.016 µM (active); in [11], 0.0377 µM (active); in test [12], 0.0163 µM (active); in test [13], 0.016 µM (active). In addition, the AC50 was 0.0177 µM (active) in [14]; 0.146 µM (active) in [15]; 0.0266 µM (active) in test [16]; 1.08 µM (active) in [17]; 0.592 µM (active) in test [18]. Moreover, the result in test [8] was inactive.

Turning to `c1ccc2c(c1)-c1ccc3ccc4cccc5cc-2c1c3c45`, the result in [1], in test [2], in test [3], in test [4], in [5] and in [6] was inactive. The outcome in test [7], in test [8], in test [9], in test [10], in test [12] and in test [13] was inactive. The result in [14], in test [15], in test [16], in [17] and in test [18] was inactive. Moreover, the AC50 in test [11] is 0.0865 µM (active).
